High-throughput results: PubChem, National Center for Advancing Translational Sciences (NCATS)
Sampled rows, rich in hits. Any-hit rate of the full collection: about 1.1%.
GALK inh: galactokinase (human) inhibition. P51570. Purified GALK, Kinase-Glo residual ATP luminescence. Potency, µM (highest dose often 57.5 µM), for inactives: at the top dose activity change, negative = inhibition, most hits filed as inhibitors. hit rate 0.007% among 270,000. AID 1868; also: potency is read from the fitted curve at half-maximal effect
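The enzyme phosphorylates galactose (100 uM) using ATP (35 uM); inhibition is detected as higher residual ATP, quantified by bioluminescence after 1 h reaction at room temperature, pH 8.0.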
rTrxR1 inhibitor: blocks rat thioredoxin reductase 1 | hit rate 1% among 390,000 | recombinant rTrxR1, NADPH fluorescence consumption, selenite substrate | Potency, µM (series often up to 114 µM), for the others: top-dose activity change, negative = inhibition, usual class: inhibitors; also: potency is read from the fitted curve at half-maximal effect; nearly all actives have a fitted effect of over 65% in size
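Rat TrxR1 (90 nM in the dispensed reagent) was pre-reduced with 400 uM NADPH for 5 min at room temperature, then incubated with compound for 15 min. After 400 uM selenite was added, NADPH fluorescence (Ex 340/Em 450 nm) was followed for 8 min.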
Integrin act MD: activates integrin-mediated alleviation for muscular dystrophy | hit rate 0.064% among 350,000 | alpha7betagal myoblasts, beta-gal FDG fluorescence, 48 h | Potency, µM (titrated, usually from 38.3 µM), for the others: at the highest dose activation, actives largely listed as activators;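 also: potency is read from the fitted curve at half-maximal effect; 100% = response of the positive control SU9516; nearly all actives have a fitted effect of over 60% in size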
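Alpha7betagal+/- myoblasts (passage 13) were plated 16-24 hr, then exposed to compounds (1:260 dilution of DMSO stock) for 48 hours at 37C. After MPER lysis, β-galactosidase reporter activity was read as FDG fluorescence (ex 480/em 540) after 30 minutes.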
TrxR1 substrate: rat thioredoxin reductase 1 substrate activity. hit rate 0.01% among 390,000. Potency, µM (top dose mostly 114 µM), for inactives: at the highest dose activity change, negative = substrate turnover. AID 588456. purified TrxR1 substrate turnover, NADPH consumption readout; also: potency is read from the fitted curve at half-maximal effect; nearly all actives have a fitted effect of over 50% in size
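Rat TrxR1, dispensed at 90 nM, was prereduced with 400 uM NADPH (final) for 5 min at ~22 deg C, then incubated with compound 15 min before 400 uM selenite. A first-read NADPH fluorescence drop versus no-compound background flagged substrates.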
PI4K2A inh: PI4K2A (human) kinase inhibition; activity change, negative = inhibition, % at 76.9 µM; purified PI4K2A, ADP-Glo luminescence, 1 h; active compounds read low; hit rate 0.13% among 420,000; in the data active = activity change below about -50%; inconclusive = mostly about -30% to -49%;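 also: -100% = wells without enzyme as full effect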
Target sequence (Q9BTU6 whole entry, looked up): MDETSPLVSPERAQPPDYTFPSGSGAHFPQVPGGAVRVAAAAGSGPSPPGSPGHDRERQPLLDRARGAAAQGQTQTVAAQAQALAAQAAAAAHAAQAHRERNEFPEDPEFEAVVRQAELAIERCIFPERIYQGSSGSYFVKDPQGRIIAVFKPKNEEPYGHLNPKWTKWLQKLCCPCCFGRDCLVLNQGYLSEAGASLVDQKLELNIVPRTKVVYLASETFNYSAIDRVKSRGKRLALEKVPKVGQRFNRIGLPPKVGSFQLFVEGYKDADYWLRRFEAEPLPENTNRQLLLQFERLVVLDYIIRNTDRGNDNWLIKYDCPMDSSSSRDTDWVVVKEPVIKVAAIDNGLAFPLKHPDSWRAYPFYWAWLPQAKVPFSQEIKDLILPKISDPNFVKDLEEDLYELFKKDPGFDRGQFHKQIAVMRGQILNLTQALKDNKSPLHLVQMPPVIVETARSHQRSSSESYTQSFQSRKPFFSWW
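Compounds are screened against recombinant PI4K2A using PI as substrate and ATP, the latter dispensed at 300 microM. Reactions run one hour at ambient temperature before ADP-Glo detection; full inhibition defined by wells lacking enzyme.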
LDHA block: blocks human lactate dehydrogenase A | AID 1347041 | hit rate 0.15% among 480,000 | purified LDHA, NADH/diaphorase-resazurin fluorescence; active compounds read low | P00338 | activity change, % (values are at about 110 or 230 µM); in the data active = activity change below about -30%; inconclusive = mostly about -25% to -30%;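 also: plate controls were DMSO wells for no effect and wells without enzyme for full effect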
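Enzyme activity of human lactate dehydrogenase 5 (2 nM; 0.06 mM NADH, 0.2 mM pyruvate, 5 min, RT) is measured via a resazurin/diaphorase fluorescence readout of residual NADH.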
The depositor's hits bear a star; i = inactive; ? = inconclusive; . = not tested or not shown; [ ] = remark or other dose. Unless noted, calls follow the shape of the dose curve; as a rule, active = well fitted curve in the direction sought with a large enough effect; inconclusive = small, poorly fitted or top-dose-only effect, or another doubt; inactive = no such curve, though single readings can be large; an effect the other way counts as inactive or inconclusive. Unless noted, % is scaled to controls: 0 for no effect and ±100 for the full control effect.

SMILES	GALK inh	rTrxR1 inhibitor	Integrin act MD	TrxR1 substrate	PI4K2A inh	LDHA block
CCCCCCNC(=O)c1cc(-c2ccco2)nc2ccccc12	-2%	3.5µM*	-53%	104%	16	-1
CC(=O)Oc1cccc(N2C(=O)C3C4C=CC(C4=C(C)C)C3C2=O)c1 (stereo unspecified)	0%	40µM*	-6%	1%	-1	-3
C=CCn1c(=O)c2c(nc(-n3nc(C)cc3C)n2CC(C)C)n(C)c1=O	.	.	.	.	.	-12
COc1ccc(C(=O)NC(=S)NCc2ccccc2)cc1	-2%	22µM*	-17%	-8%	6	-1
CC(C)c1ccccc1NC(=O)c1cccs1	.	.	.	.	.	4
O=C(CCl)Nc1cc(SCC(O)CO)cc([N+](=O)[O-])c1 (stereo unspecified)	-3%	5.6µM*	-37%	3%	-5	1
CCc1cc(=O)oc2cc(OC(=O)CN3C(=O)NC4(CCCC4)C3=O)ccc12	-6%	?	30%	114%[57.1 µM]	11	-3
Cc1cc(C)c(OCC(=O)OCCNC(=O)c2cccnc2)c(C)c1	0%	50µM*	15%	-3%	1	-10
Cc1oc(-c2ccccc2)nc1CS(=O)CC(=O)N1CCc2ccccc2C1 (stereo unspecified)	3%	20µM*	-9%	3%	-6	4
Cc1ccc(S(=O)(=O)CNC(=S)c2cccc(C)c2)cc1	-3%	?	-22%	5%	32	-2
COC(=O)COc1ccc2cc(-c3ccc(Cl)cc3)c(=O)oc2c1	.	.	.	.	.	-17
O=C1C=CC(=O)N1c1ccccc1N1C(=O)C=CC1=O	.	0.32µM*	-58%	4%	?	-9
O=C(NCC(c1cccs1)N1CCOCC1)c1cc(=O)c2cc(Br)ccc2o1 (stereo unspecified)	.	.	.	.	.	-31*
Cc1occc1C(=O)N/N=C/c1ccc(N(C)C)cc1	?	11%[57.1 µM]	-23%	7%[57.1 µM]	-87*	1
CCOC(=O)CNC(=O)CSc1nnc(C)c(=O)[nH]1	2%	7%	-2%	4%	0	-5
O=C(C1=C[C@@H]2[C@H]3C(=O)N(c4cccc(Cl)c4)C(=O)[C@H]3[C@@H](C(=O)c3ccc(Cl)cc3)N2C=C1)c1ccccc1	3%	50µM*	-7%	0%	-5	2
COC(=O)CCC(=O)OC1(C)C(=O)C2=COC(c3ccc(OC)cc3)=CC2=C(Br)C1=O (stereo unspecified)	4%	14µM*	13%	-7%	?	11
CCOc1cc(C2Nc3cccc4cccc(c34)N2)ccc1O	0%	25µM*	13%	3%	?	18
O=C(NC1CCCC1)C(c1ccc(F)cc1)N(Cc1ccccc1Cl)C(=O)CCl (stereo unspecified)	0%	32µM*	-46%	-1%	3	-7
COc1ccc(NC(=O)c2ncoc2-c2ccc(C)o2)cc1OC	.	.	.	.	.	3
Cc1ccc(S(=O)(=O)N(CC(=O)NCc2ccco2)C2CCCCC2)cc1	-2%	-28%	?	20%	-4	-4
CCN(CC)C(=O)OCCc1cc2ccccc2c(=O)o1	.	40µM*	-1%	9%	-1	0
Cc1ccc(-c2cc(C(F)F)n3nc(C)c(Br)c3n2)cc1	.	.	.	.	.	-34*
O=C(CN1CCN(C(=O)c2ccco2)CC1)Nc1c2c(nc3c1CCC3)CCCC2	0%	17%[57.1 µM]	10%	10%[57.1 µM]	-2	-35*
O=C(c1ccc(-c2nc3ccccc3s2)s1)N1CCOCC1	18%	5%[57.1 µM]	?	10%[57.1 µM]	-66*	-11
SMILES	GALK inh	rTrxR1 inhibitor	Integrin act MD	TrxR1 substrate	PI4K2A inh	LDHA block
Cc1cccc(NC(=O)c2ccc(-c3ccccc3[N+](=O)[O-])o2)c1	2%	?	-1%	0%[57.1 µM]	1	-5
Cc1ccc(NC2=C(Cl)C(=O)OC2NC(=O)c2ccccc2)cc1 (stereo unspecified)	1%	-2%	15%	-4%	1	-6
O=C(CC1Sc2ncnn2C1=O)Nc1ccc(Br)cc1 (stereo unspecified)	4%	1.4µM*	-10%	12%[57.1 µM]	3	-17
O=C1/C(=C/c2ccco2)CCc2ccccc21	.	-7%	-10%	-10%	-54*	7
COCCN(C(=O)CCl)C(C(=O)NC1CCCCC1)c1ccccc1C (stereo unspecified)	1%	28µM*	-48%	3%	16	-14
O=C(CNC(=O)c1ccccc1)Sc1ccccc1	.	13µM*	-20%	4%	9	-5
COc1ccc(S(=O)(=O)NCC(c2ccco2)S(=O)(=O)c2cccs2)cc1C (stereo unspecified)	.	?	.	2%[57.1 µM]	7	4
COc1ccc(C(CNC(=O)CN2CCN(C)CC2)c2c[nH]c3ccccc23)cc1 (stereo unspecified)	.	.	.	.	.	5
CC(/C=C/c1ccco1)=N\NC(=O)c1cccc(Cl)c1	-3%	?	-21%	-18%	9	-2
COc1ccc(OC)c(CNC(=O)c2c(-c3ccc(C)cc3)nnc3ccccc23)c1	.	.	.	.	.	-18
CC(Sc1nc(-c2cccs2)nc2ccccc12)C(=O)NCc1ccco1 (stereo unspecified)	.	.	.	.	.	0
CCCCOc1cccc(C(=O)NC(=S)Nc2cccnc2)c1	3%	25µM*	-16%	-12%	1	-8
CN(Cc1ccncc1)C1CC(=O)N(c2ccc(Cl)cc2)C1=O (stereo unspecified)	2%	13%[57.1 µM]	8%	-9%	5	-8
COc1ccc(-c2cn3c(n2)sc2cc(C(=O)NCc4ccccc4)ccc23)cc1	.	-1%	.	1%	-10	-1
CC1(C)CC(=O)CC(C)(C)N1	.	.	.	.	.	-7
COc1ccccc1N1CCN(c2nc(-c3cccnc3)nc3ccccc23)CC1	.	.	.	.	.	9
CCCN(CCC)CC(O)CN(c1ccccc1)S(=O)(=O)c1ccc(C)cc1 (stereo unspecified)	1%	12%[57.1 µM]	0%	3%[57.1 µM]	2	-14
O=[N+]([O-])c1cc(-c2ncccn2)c([N+](=O)[O-])s1	.	2µM*	0%	-17%	-1	16
CCOC(=O)c1c(NC(C)=O)sc2c1CCC(C=NCCCN(CC)CC)=C2Sc1ccccc1	.	3.5µM*	-23%	6%	-10	13
CC(/C=C\c1ccccc1)=C/C(=O)O	.	3%[57.1 µM]	32%	5%[57.1 µM]	-13	-6
O=C(c1ccccc1)n1nnc2ccccc21	0%	5µM*	-1%	-2%	-3	-5
O=c1[nH]c2cc3c(cc2cc1C(c1nnnn1CC1CCCO1)N1CCCCCC1)OCCO3 (stereo unspecified)	3%	22µM*	-7%	14%	3	14
CC(C(=O)N1CCCCCC1)N1CCC(c2nc3ccccc3o2)CC1 (stereo unspecified)	.	.	.	.	.	1
CC1=C/C(=C(\c2cc(C)c(O)c(Br)c2)c2ccccc2S(=O)(=O)O)C=C(Br)C1=O	29%	-6%	30%	-1%	-69*	10
